From PubChem BioAssay (Tox21)
Results filed as inconclusive are left out. The source made the active and inactive calls. Unless noted, calls come from the whole dose curve; as a rule, active = well fitted curve in the direction sought with a large enough effect in the repeat runs; inconclusive = weak or mixed curves; inactive = no such curve, though single readings can be large; an effect the other way counts as inactive or inconclusive.

Tests used:
[1] = molecular target: Aryl hydrocarbon receptor (Homo sapiens) (UniProt P35869); experiment: qHTS assay to identify small molecule that activate the aryl hydrocarbon receptor (AhR) signaling pathway (AID 743085);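 note: HG2L7.5c1 human HepG2 liver cells with stably integrated DRE-driven firefly reporter; series mostly up to about 70 µM; nearly all actives have a fitted effect of over 15% in size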
Sequence of Aryl hydrocarbon receptor (Homo sapiens) (P35869 whole entry, looked up): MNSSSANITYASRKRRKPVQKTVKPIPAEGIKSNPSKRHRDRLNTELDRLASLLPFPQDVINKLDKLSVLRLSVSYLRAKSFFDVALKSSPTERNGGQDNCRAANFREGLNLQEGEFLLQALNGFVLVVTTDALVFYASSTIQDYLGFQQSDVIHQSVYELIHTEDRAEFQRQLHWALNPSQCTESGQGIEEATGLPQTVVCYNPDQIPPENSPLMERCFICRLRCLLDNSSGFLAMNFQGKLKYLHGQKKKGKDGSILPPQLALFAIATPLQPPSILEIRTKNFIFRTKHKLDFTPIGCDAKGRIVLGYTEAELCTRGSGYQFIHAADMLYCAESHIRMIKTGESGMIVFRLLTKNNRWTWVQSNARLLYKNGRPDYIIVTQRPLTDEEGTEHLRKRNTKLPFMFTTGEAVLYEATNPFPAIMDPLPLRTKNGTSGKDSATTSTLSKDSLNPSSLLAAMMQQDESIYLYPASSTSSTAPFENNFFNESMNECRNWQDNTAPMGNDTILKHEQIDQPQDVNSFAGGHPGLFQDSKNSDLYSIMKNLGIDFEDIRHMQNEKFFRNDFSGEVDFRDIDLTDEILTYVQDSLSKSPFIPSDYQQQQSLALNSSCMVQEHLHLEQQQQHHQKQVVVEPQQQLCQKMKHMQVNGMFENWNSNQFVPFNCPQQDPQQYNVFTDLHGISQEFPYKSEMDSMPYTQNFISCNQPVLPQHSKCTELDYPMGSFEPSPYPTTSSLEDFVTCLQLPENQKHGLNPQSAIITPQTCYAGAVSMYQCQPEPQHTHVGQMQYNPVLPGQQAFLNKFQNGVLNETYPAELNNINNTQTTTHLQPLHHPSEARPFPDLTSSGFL
Method in brief: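 Stably transfected human liver carcinoma cells (HG2L7.5c1; 20 DRE-firefly luciferase) were incubated 5 h, dosed, and kept 24 h at 37C. Agonism was scored from increased luciferase luminescence.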

[2] = qHTS assay to identify small molecule that activate the aryl hydrocarbon receptor (AhR) signaling pathway - cell viability counter screen (AID 743086);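 note: HepG2 liver cells carrying the AhR DRE luciferase reporter; series mostly up to about 70 µM; nearly all actives have a fitted effect of over 45% in size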
Method in brief: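 HepG2-AhR-luc (HG2L7.5c1) cells, 4000/well, were preincubated 5 h at 37C, exposed to compound in qHTS format for 24 hr at 37C, then given CellTiter-Fluor for 30 min; viability was read as fluorescence in the reporter wells.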

[3] = molecular target: Peroxisome proliferator-activated receptor gamma (Homo sapiens) (UniProt P37231); experiment: qHTS assay to identify small molecule agonists of the peroxisome proliferator-activated receptor gamma (PPARg) signaling pathway (AID 743094; active = well fitted activation curve with a large enough effect in the signal ratio in the repeat runs, not every such curve was filed as active; the % refers to the signal ratio)
Sequence of Peroxisome proliferator-activated receptor gamma (Homo sapiens) (P37231 whole entry, looked up): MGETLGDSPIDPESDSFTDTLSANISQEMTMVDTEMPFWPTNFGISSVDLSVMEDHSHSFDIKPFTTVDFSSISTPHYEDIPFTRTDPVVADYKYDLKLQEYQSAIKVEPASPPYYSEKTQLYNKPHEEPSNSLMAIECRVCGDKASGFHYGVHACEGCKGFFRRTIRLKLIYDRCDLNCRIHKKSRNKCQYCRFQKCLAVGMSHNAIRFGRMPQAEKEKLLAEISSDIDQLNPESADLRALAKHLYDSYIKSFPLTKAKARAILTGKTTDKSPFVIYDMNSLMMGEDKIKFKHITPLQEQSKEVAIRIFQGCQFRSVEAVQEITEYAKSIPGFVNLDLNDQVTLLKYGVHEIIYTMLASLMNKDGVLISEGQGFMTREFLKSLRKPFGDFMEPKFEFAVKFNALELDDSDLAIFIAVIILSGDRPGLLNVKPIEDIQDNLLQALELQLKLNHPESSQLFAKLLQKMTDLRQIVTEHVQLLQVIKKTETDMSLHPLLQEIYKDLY
Method in brief: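 GeneBLAzer PPARg UAS-bla HEK293H cells carrying a stably integrated beta-lactamase reporter were pre-incubated 5 h at 37C, then exposed to compounds in DMSO for 17 h at 37C; LiveBLAzer B/G FRET substrate was added for 1 h at room temperature and fluorescence read.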

[4] = molecular target: Peroxisome proliferator-activated receptor gamma (Homo sapiens) (UniProt P37231); experiment: qHTS assay to identify small molecule antagonists of the peroxisome proliferator-activated receptor gamma (PPARg) signaling pathway (AID 743191; calls by dose curve; note: series mostly up to about 63 µM; nearly all actives have a fitted effect of over 30% in size)
Method in brief: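 GeneBLAzer PPARg UAS-bla HEK293H cells carrying a UAS-driven beta-lactamase reporter were plated at 3000 cells/well, preincubated 5 h at 37C, then given compound for 17 h at 37C; LiveBLAzer B/G FRET substrate was read after 1 h at room temperature.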

[5] = qHTS assay to identify small molecule antagonists of the peroxisome proliferator-activated receptor gamma (PPARg) signaling pathway - cell viability counter screen (AID 743194); details: Potency: co-treated with 50 nM rosiglitazone; note: nearly all actives have a fitted effect of over 55% in size
Method in brief: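 PPARg-UAS-bla HEK293H cells were plated, rested 5 h at 37 C, then treated with compounds plus rosiglitazone (50 nM final) for 17 h at 37 C; viability was then read by CellTiter-Glo luminescence after 30 min at room temperature.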

[6] = qHTS assay for small molecule agonists of the antioxidant response element (ARE) signaling pathway (AID 743202; active = well fitted activation curve with a large enough effect in the signal ratio in the repeat runs, not every such curve was filed as active; the % refers to the signal ratio)
Method in brief: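 Compounds delivered in DMSO to ARE-bla HepG2 cells (2,000 cells/well, pre-incubated 5 h) and left 16 h at 37 C. LiveBLAzer B/G FRET substrate then added for 2 h at RT before fluorescence reading.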

[7] = qHTS assay for small molecule agonists of the antioxidant response element (ARE) signaling pathway - cell viability counter screen (AID 743203; calls by dose curve; note: nearly all actives have a fitted effect of over 55% in size)
Method in brief: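 CellSensor ARE-bla HepG2 cells, 2,000 per well, rested 5 hrs at 37C/5% CO2, then exposed to compound in DMSO for 16 hrs; viability read as CellTiter-Glo luminescence after 30 min at room temperature, in the reporter wells.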

[8] = qHTS assay for small molecule activators of the heat shock response signaling pathway - cell viability counter screen (AID 743209); note: nearly all actives have a fitted effect of over 50% in size
Method in brief: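 CellSensor HSE-bla HeLa cells, plated overnight at 37 C/5% CO2, were exposed to compounds in DMSO for 5 h at 37 C. Viability was then read in the same wells by CellTiter-Glo luminescence after 30 min at room temperature.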

[9] = qHTS assay for small molecule activators of the heat shock response signaling pathway (AID 743210; active = well fitted activation curve with a large enough effect in the signal ratio in the repeat runs, with a control signal flat, not every such curve was filed as active; the % refers to the signal ratio;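 note: HeLa cells with beta-lactamase reporter driven by heat shock elements; series mostly up to about 63 µM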)
Method in brief: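 Reporter gene assay: HeLa cells stably bearing an HSE-bla construct, compound treatment 5 h at 37 C, LiveBLAzer substrate 2.5 h at RT, fluorescence intensity.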

[10] = qHTS assay to identify small molecule agonists of the peroxisome proliferator-activated receptor delta (PPARd) signaling pathway - cell viability counter screen (AID 743211); note: nearly all actives have a fitted effect of over 55% in size
Method in brief: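 In the same wells used for beta-lactamase reporter measurement, cytotoxicity is scored by CellTiter-Glo. HEK293H PPARd-bla cells receive compound for 17 h at 37C following a 5 h settling period.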

[11] = molecular target: Peroxisome proliferator-activated receptor delta (Homo sapiens) (UniProt Q03181); experiment: qHTS assay to identify small molecule agonists of the peroxisome proliferator-activated receptor delta (PPARd) signaling pathway (AID 743212; calls by dose curve)
Sequence of Peroxisome proliferator-activated receptor delta (Homo sapiens) (Q03181 whole entry, looked up): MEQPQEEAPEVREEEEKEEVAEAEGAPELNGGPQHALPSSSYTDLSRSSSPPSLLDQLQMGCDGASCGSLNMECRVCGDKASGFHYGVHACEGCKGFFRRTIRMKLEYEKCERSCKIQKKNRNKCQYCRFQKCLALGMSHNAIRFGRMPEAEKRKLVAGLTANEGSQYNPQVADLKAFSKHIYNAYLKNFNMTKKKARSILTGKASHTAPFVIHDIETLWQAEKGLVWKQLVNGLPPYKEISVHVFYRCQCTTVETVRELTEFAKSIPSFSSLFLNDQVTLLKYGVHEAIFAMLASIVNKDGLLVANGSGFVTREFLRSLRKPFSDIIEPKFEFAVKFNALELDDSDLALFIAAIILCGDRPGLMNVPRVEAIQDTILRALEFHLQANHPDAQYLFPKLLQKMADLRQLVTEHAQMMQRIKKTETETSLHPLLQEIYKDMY
Method in brief: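 A PPARd-bla HEK293H line with beta-lactamase under an Upstream Activator Sequence is treated with compounds at 37 C. Substrate loading for 2 h at room temperature precedes the fluorescence measurement.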

[12] = qHTS assay to identify small molecule antagonists of the peroxisome proliferator-activated receptor delta (PPARd) signaling pathway - cell viability counter screen (AID 743213); note: nearly all actives have a fitted effect of over 50% in size
Method in brief: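 Same-well viability: cells pre-incubated 5 h, dosed with compound plus 300 nM L165041, kept 17 h at 37 C, FRET substrate 2 h RT, then CellTiter-Glo 30 min RT and luminescence.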

[13] = molecular target: Peroxisome proliferator-activated receptor delta (Homo sapiens) (UniProt Q03181); experiment: qHTS assay to identify small molecule antagonists of the peroxisome proliferator-activated receptor delta (PPARd) signaling pathway (AID 743215; active = well fitted inhibition curve with a large enough effect in the signal ratio in the repeat runs, not every such curve was filed as active; the % refers to the signal ratio;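 note: cells stimulated with agonist L165041 at 300 nM final during compound exposure; series mostly up to about 62 µM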)
Method in brief: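 PPARd UAS-bla HEK293H cells were pre-incubated 5 h at 37 C, then given test compounds in DMSO plus agonist L165041 (300 nM final). After 17 h at 37 C, beta-lactamase FRET substrate was added; fluorescence read after 2 h at room temperature.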

[14] = molecular target: Bile acid receptor (Homo sapiens) (UniProt Q96RI1); experiment: qHTS assay to identify small molecule antagonists of the farnesoid-X-receptor (FXR) signaling pathway (AID 743217; active = well fitted inhibition curve with a large enough effect in the signal ratio in the repeat runs, not every such curve was filed as active; the % refers to the signal ratio)
Sequence of Bile acid receptor (Homo sapiens) (Q96RI1 whole entry, looked up): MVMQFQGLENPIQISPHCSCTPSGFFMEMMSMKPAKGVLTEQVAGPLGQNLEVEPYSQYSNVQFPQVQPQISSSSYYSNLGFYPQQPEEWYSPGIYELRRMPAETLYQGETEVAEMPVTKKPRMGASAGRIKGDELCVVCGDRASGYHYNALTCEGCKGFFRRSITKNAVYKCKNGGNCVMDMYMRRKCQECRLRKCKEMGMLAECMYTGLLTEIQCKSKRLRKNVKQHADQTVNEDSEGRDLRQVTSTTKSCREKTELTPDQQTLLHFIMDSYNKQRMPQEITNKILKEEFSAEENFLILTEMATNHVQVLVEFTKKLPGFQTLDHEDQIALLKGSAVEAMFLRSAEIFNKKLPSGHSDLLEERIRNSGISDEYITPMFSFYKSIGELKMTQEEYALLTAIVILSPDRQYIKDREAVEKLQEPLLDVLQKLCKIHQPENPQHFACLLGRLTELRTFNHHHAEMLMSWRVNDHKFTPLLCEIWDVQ
Method in brief: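 FXR-UAS-bla HEK 293T cells pre-incubated 5 h at 37 °C, then exposed to compounds with chenodeoxycholic acid (50 uM final) for 16 h at 37 °C. Beta-lactamase reporter read by LiveBLAzer B/G FRET substrate fluorescence after 2 h at room temperature.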

[15] = qHTS assay to identify small molecule agonists of the farnesoid-X-receptor (FXR) signaling pathway - cell viability counter screen (AID 743218); note: nearly all actives have a fitted effect of over 45% in size
Method in brief: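 FXR-UAS-bla HEK 293T cells, plated 5 h at 37 C, were exposed to compounds for 16 h at 37 C. CellTiter-Glo was then added to the same wells as the bla readout; luminescence read after 30 min at room temperature.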

[16] = molecular target: Bile acid receptor (Homo sapiens) (UniProt Q96RI1); experiment: qHTS assay to identify small molecule agonists of the farnesoid-X-receptor (FXR) signaling pathway (AID 743220; active = well fitted activation curve with a large enough effect in the signal ratio in the repeat runs, not every such curve was filed as active; the % refers to the signal ratio)
Method in brief: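 Beta-lactamase reporter under UAS control in GeneBLAzer FXR HEK 293T cells (5000/well) measured with LiveBLAzer FRET substrate after 2 h at room temperature. Compound exposure lasted 16 h at 37C.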

[17] = qHTS assay to identify small molecule antagonists of the farnesoid-X-receptor (FXR) signaling pathway - cell viability counter screen (AID 743221; active = well fitted cell-killing curve with a large enough effect in the repeat runs, not every such curve was filed as active; note: nearly all actives have a fitted effect of over 50% in size)
Method in brief: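 Here viability was scored by luminescence after CellTiter-Glo addition to wells already read for beta-lactamase. Prior treatment: compound plus CDCA (50 uM final), 16 h, 37 C, HEK 293T FXR-bla cells.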

[18] = molecular target: Vitamin D3 receptor (Homo sapiens) (UniProt P11473); experiment: qHTS assay to identify small molecule agonists of the vitamin D receptor (VDR) signaling pathway (AID 743222; calls by dose curve)
Sequence of Vitamin D3 receptor (Homo sapiens) (P11473 whole entry, looked up): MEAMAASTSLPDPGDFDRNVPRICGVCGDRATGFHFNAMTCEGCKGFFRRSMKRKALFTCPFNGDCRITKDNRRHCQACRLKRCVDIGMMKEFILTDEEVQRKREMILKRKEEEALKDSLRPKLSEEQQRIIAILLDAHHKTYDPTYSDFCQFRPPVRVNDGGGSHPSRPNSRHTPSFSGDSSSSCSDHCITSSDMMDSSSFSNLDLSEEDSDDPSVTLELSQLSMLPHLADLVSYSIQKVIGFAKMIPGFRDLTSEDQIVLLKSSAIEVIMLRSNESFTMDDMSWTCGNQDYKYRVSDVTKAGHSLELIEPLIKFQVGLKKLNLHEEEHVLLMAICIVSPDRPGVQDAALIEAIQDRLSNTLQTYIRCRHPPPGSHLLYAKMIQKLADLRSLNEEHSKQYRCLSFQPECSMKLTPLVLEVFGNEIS
Method in brief: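 VDR-bla cells were plated 4 h at 37C/5% CO2, then exposed to compounds in DMSO for 16 h. After LiveBLAzer B/G FRET substrate addition and 2 h at room temperature, beta-lactamase reporter fluorescence was read.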

[19] = molecular target: Vitamin D3 receptor (Homo sapiens) (UniProt P11473); experiment: qHTS assay to identify small molecule antagonists of the vitamin D receptor (VDR) signaling pathway (AID 743223; active = well fitted inhibition curve with a large enough effect in the signal ratio in the repeat runs, not every such curve was filed as active; the % refers to the signal ratio)
Method in brief: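 Inhibition of agonist-driven VDR signalling is scored in VDR-bla cells: 3 nM final 1alpha,25-dihydroxyvitamin D3 plus compound, 16 h at 37C, then beta-lactamase detection by FRET substrate fluorescence after 2 h.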

[20] = qHTS assay to identify small molecule agonists of the vitamin D receptor (VDR) signaling pathway - cell viability counter screen (AID 743224); note: series mostly up to about 63 µM; nearly all actives have a fitted effect of over 50% in size
Method in brief: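 VDR-bla cells were preincubated 4 h at 37C/5% CO2, then exposed to compounds for 16 h. After the 2 h room-temperature bla FRET read, CellTiter-Glo was added to the same wells and luminescence read after 30 min.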

Measured: Potency

Cc1ccc2c(c1)C1CN(C)CCC1N2 (stereo not drawn)
not listed: [20]
inactive: all other assays above

CCOP(=S)(OCC)SCCl
not listed: [11] | [13] | [19]
inactive: all other assays above

CC[C@H](N)c1ccccc1
not listed: [8] | [10] | [11] | [13] | [14] | [16]
inactive: all other assays above

S=C=S
not listed: [9] | [11] | [13] | [14] | [16]
inactive: all other assays above

O=C(Cl)C(Cl)(Cl)Cl
not listed: [12]
inactive: all other assays above

COc1cccc(C=O)c1
not listed: [8] | [13] | [14] | [16] | [19]
inactive: all other assays above

COc1ccc(CN2CCNCC2)c(OC)c1OC
not listed: [8] | [9] | [18] | [19]
inactive: all other assays above

CCCC[N+](=O)[O-]
not listed: [11] | [13]
inactive: all other assays above
